Test results taken from PubChem BioAssay (NCATS).
Results filed as inconclusive are left out. The source made the active and inactive calls. Unless noted, calls follow the shape of the dose curve; as a rule, active = well fitted curve in the direction sought with a large enough effect; inconclusive = small, poorly fitted or top-dose-only effect, or another doubt; inactive = no such curve, though single readings can be large; an effect the other way counts as inactive or inconclusive.

How the values were obtained:
[1] = Cell Viability - BJ (AID 421; calls by dose curve;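 also: potency is read from the fitted curve at half-maximal effect; cells exposed to compound for 40 hours at 37 °C before readout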); settings: BJ fibroblast viability, qHTS
How it was run: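 Normal human BJ foreskin fibroblasts, 1500/well in complete medium, treated 40 hr at 37 °C. Cellular ATP by CellTiter-Glo luminescence; normalized to DMSO and 100 uM tamoxifen, AC50 from Hill fit.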

[2] = Cell Viability - Jurkat (AID 426;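 active = dose-dependent loss of cell ATP signal giving a full or clear fitted curve, ranked by lower potency value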; also: potency is read from the fitted curve at half-maximal effect); settings: qHTS
How it was run: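 Cytotoxicity was scored as loss of cellular ATP, measured by luciferase-based luminescence, in Jurkat clone E6-1 cells after 40 h compound treatment; tamoxifen and doxorubicin served as positive controls.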

[3] = Cell Viability - Hek293 (AID 427;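 active = compounds whose dose-response curve shows a full or clear partial loss of cell viability, called from curve shape rather than a numeric limit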;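 also: potency is read from the fitted curve at half-maximal effect; cells exposed to compound for 40 hours at 37 °C before reading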); settings: qHTS
How it was run: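 HEK293 cells in complete medium were exposed to compound for 40 hr at 37 °C, then cellular ATP was read by CellTiter-Glo luminescence. Data were normalized to DMSO (basal) and 100 uM tamoxifen (100% inhibition), and AC50 came from Hill fits.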

[4] = Cell Viability - HepG2 (AID 433; calls by dose curve;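 also: potency is read from the fitted curve at half-maximal effect; potency for ATP loss meaning cytotoxicity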); settings: qHTS
How it was run: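 HepG2 hepatocellular carcinoma cells (1500/well) were treated with compounds for 40 h at 37 °C in complete medium; intracellular ATP was read by CellTiter-Glo luminescence. Data were normalized to DMSO and 100 uM tamoxifen, and AC50 came from Hill fits.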

[5] = Cell Viability - MRC5 (AID 434; calls by dose curve;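 also: potency is read from the fitted curve at half-maximal effect; potency reflects cytotoxicity seen as loss of intracellular ATP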); settings: MRC5 lung fibroblast viability, qHTS
How it was run: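 Decrease in intracellular ATP, quantified by luciferase light output, reflects compound toxicity toward MRC5 cells exposed for 40 hr in complete culture medium. Concentration-response curves, scaled between DMSO and 100 uM tamoxifen, gave AC50 values.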

[6] = Cell Viability - SK-N-SH (AID 435; calls by dose curve;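 also: potency is read from the fitted curve at half-maximal effect; compound exposure lasted 40 h at 37 °C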); settings: SK-N-SH neuroblastoma cell viability qHTS
How it was run: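 SK-N-SH human neuroblastoma cells (1500/well) were exposed to compounds in complete medium for 40 h at 37 °C, and intracellular ATP was then measured by CellTiter-Glo luminescence. AC50 was taken from Hill fits, normalized to DMSO and 100 uM tamoxifen.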

[7] = biological target: Mitogen-activated protein kinase 10 (Mus musculus) (UniProt Q61831); test: JNK3 AlphaScreen Assay (AID 530; active = well fitted curve in either direction with a large enough effect, not every such curve was filed as active;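 also: kinase came from lysate of stimulated human HepG2 cells; signal reports phosphorylation of biotinylated GST-cJun 1-79 at Ser73 with 10 µM ATP; % is scaled to controls: 0 for no effect and ±100 for the full control effect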)
How it was run: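 Biotinylated GST-cJun(1-79) served as substrate for JNK3 in HepG2 lysates stimulated with IL-1beta and TNF-alpha. ATP was 10 uM final, pH 7.6. Ser73 phosphorylation was quantified by AlphaScreen (680 nm excitation).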

[8] = Cell Viability - N2a (AID 540); settings: N2a mouse neuroblastoma cell viability; activity change, negative = cytotoxicity: at 92.2 µM (top of the series);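 also: plate controls were DMSO alone for no effect and tamoxifen control for full effect; nearly all actives have a fitted effect of over 45% in size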
How it was run: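 In this qHTS cytotoxicity screen, ATP-dependent luciferase luminescence reports viable N2a cells after a 40 hr compound exposure in complete culture medium. Potencies are AC50 values from standard Hill equation fits.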

[9] = Cell Viability - NIH 3T3 (AID 541); settings: NIH 3T3 cell viability, qHTS; activity change, negative = cytotoxicity: at 92.2 µM (top of the series);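 also: plate controls were DMSO alone for no effect and tamoxifen positive control for full effect; nearly all actives have a fitted effect of over 25% in size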
How it was run: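 In this cytotoxicity screen, acute toxicity is scored as an ATP drop measured by CellTiter-Glo in NIH 3T3 fibroblasts following a 40 hr, 37 °C incubation with compound.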

[10] = Cell Viability - HUV-EC-C (AID 542); also: % is scaled to controls: 0 for no effect and ±100 for the full control effect; nearly all actives have a fitted effect of over 35% in size
How it was run: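 Concentration-dependent ATP loss in HUV-EC-C cells is the measure. Exposure lasts 40 hr at 37 °C; luminescence follows CellTiter-Glo addition, and Hill fits give AC50.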

[11] = Cell Viability - H-4-II-E (AID 543); also: % is scaled to controls: 0 for no effect and ±100 for the full control effect; nearly all actives have a fitted effect of over 35% in size
How it was run: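 AC50 from Hill-modelled qHTS concentration-response curves. H-4-II-E rat hepatoma cells in complete medium, 40 hr exposure at 37 °C, viability by CellTiter-Glo ATP luminescence.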

[12] = Cell Viability - Renal Proximal Tubule (AID 545); settings: renal proximal tubule cells viability, primary cells of rat origin; at 91.7 µM (top of the series); also: nearly all actives have a fitted effect of over 40% in size
How it was run: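 Primary rat renal proximal tubule cells (1000/well) were treated with compounds for 40 hr at 37 °C in complete medium. Intracellular ATP was measured by CellTiter-Glo luminescence, and AC50 values came from Hill-equation fits of concentration-response data.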

[13] = Cell Viability - Mesenchymal (AID 546); settings: mesenchymal cells viability, qHTS; activity change, negative = cytotoxicity: at 91.7 µM (top of the series);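 also: cells exposed to compound for 40 hours before reading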
How it was run: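 In this qHTS cytotoxicity format, glomerulus-derived human mesenchymal kidney cells received compound for 40 hr, then luciferase-based ATP quantitation. Concentration-response data were fitted with the Hill equation.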

[14] = Cellular Toxicity (caspase-3) HepG2 (AID 654);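 also: cells exposed to compound for 16 hours before reading; 0% = DMSO alone and 100% = caspase signal from 100 µM tamoxifen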
How it was run: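 Concentration-response AC50 values reflect caspase-3/7 induction in HepG2 cells after 16 hours of compound exposure, quantified by luminescence from liberated aminoluciferin and referenced to 100 uM tamoxifen as full stimulation.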

[15] = Cellular Toxicity (caspase-3) Jurkat (AID 655); settings: Jurkat caspase-3 activation, luminescence, DMSO = 0%, tamoxifen = 100%; at 92.2 µM (top of the series);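 also: cells exposed to compound for 16 h at 37 °C before reading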
How it was run: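 Jurkat cells (5000/well) in complete medium were treated with compounds for 16 hr at 37 °C, then Caspase-Glo 3/7 luminescence was read after 20 min at room temperature. Data normalized to DMSO (basal) and 100 uM tamoxifen (100%); AC50 from Hill fit.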

[16] = Cellular Toxicity (caspase-3) HUV-EC-C (AID 656)
How it was run: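 HUV-EC-C endothelial cells, 1000/well, were pre-incubated 5 hr at 37°C, then exposed to compounds for 16 hr at 37°C. Caspase-Glo 3/7 luminescence was read after 20 min at room temperature. AC50 came from Hill fits, normalized to DMSO and 100 uM tamoxifen.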

[17] = Cellular Toxicity (caspase-3) SHSY5Y (AID 657)
How it was run: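 SH-SY5Y human neuroblastoma cells (1500/well) were treated with compounds for 16 h at 37 °C, then Caspase-Glo 3/7 luminescence was read after 1 h at room temperature. Data normalized to DMSO and 10 uM staurosporine; AC50 from Hill fits.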

[18] = Cellular Toxicity (caspase-3) BJ (AID 658);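 also: 0% = DMSO basal and 100% = 10 µM staurosporine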
How it was run: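 Plated BJ cells (1000/well) rested 5 hr, received compound for 16 hr at 37 °C, then Caspase-Glo 3/7 reagent for 1 hr at room temperature before luminescence reading.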

[19] = Cellular Toxicity (caspase-3) MRC-5 (AID 659);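 also: 0% = DMSO basal and 100% = 10 µM staurosporine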
How it was run: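 Apoptosis readout in MRC-5 cells: luciferase light generated after caspase 3/7 cleaves a peptide-aminoluciferin substrate, measured post 16 hr compound incubation at 37 °C.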

[20] = Cellular Toxicity (caspase-3) Mesangial (AID 660);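 also: combined caspase 3 and 7 activity read by Caspase-Glo luminescence; cells exposed to compound for 16 h before the caspase read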
How it was run: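 AC50 values come from Hill-equation fits of caspase 3/7 activation, measured as Caspase-Glo luminescence in human glomerular mesangial cells exposed to compound for 16 h at 37 °C; 100% set by 100 uM tamoxifen.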

[21] = Cellular Toxicity (caspase-3) SK-N-SH (AID 661);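 also: 0% = DMSO basal and 100% = 10 µM staurosporine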
How it was run: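 Apoptosis readout in SK-N-SH neuroblastoma: Caspase-Glo 3/7 luminescence following 16 hr treatment in complete culture medium. Normalization used DMSO and 10 uM staurosporine controls.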

[22] = Cellular Toxicity (caspase-3) H-4-II-E (AID 663); settings: Potency: caspase-3 activation;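 also: cells exposed to compound for 16 hr before readout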
How it was run: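 Caspase 3/7 activation measured in H-4-II-E cells in complete culture medium after 16 hr treatment at 37 °C, using luciferase-coupled substrate readout; AC50 values come from Hill-equation fits of normalized concentration-response data.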

O=C(/C=C/c1ccc(O)c(O)c1)O[C@@H](C(=O)O)[C@@H](OC(=O)/C=C/c1ccc(O)c(O)c1)C(=O)O
inactive: Potency [1] > 92 µM | Potency [2] > 92 µM | Potency [3] > 92 µM | Potency [4] > 92 µM | Potency [5] > 92 µM | Potency [6] > 92 µM | Potency [7] | activity change, negative = cytotoxicity [8] -0.47% | Potency [9] | outcome [10] | Potency [11] | activity change, negative = cytotoxicity [12] -5.23% | activity change, negative = cytotoxicity [13] 11% | outcome [14] | caspase-3 activation [15] 1.83% | outcome [16] | outcome [17] | outcome [18] | outcome [19] | outcome [20] | outcome [21] | Potency [22]
